# Measurements taken from the supplement of paper PMC8728848.
# Only a selection was taken, and the strongest signals are over-represented in it overall.
# Columns and labels:
# Experiment in all cases: glycan array binding signal (z-score within array); higher = stronger binding
# Settings in all cases: glycan notation: IUPAC condensed, linker removed
# [1] = target: Gal(b1-4)GlcNAc(b1-3)Gal(b1-4)GlcNAc(b1-3)Gal(b1-4)GlcNAc(b1-2)Man(a1-3)[Gal(b1-4)GlcNAc(b1-3)Gal(b1-4)GlcNAc(b1-3)Gal(b1-4)GlcNAc(b1-2)Man(a1-6)]Man(b1-4)GlcNAc(b1-4)[Fuc(a1-6)]GlcNAc
# In short: (§1)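 The binding signal is a Z-score computed within each array and averaged over linkers. Arrays of the same protein sequence at different concentrations or buffers were also averaged together. Data originate from 3228 arrays in the Consortium for Functional Glycomics database, kept only where the protein sequence was available.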
# Gal3S(b1-4)Glc = target: Gal3S(b1-4)Glc
# In short: as §1
# Gal6S(b1-3)GlcNAc = target: Gal6S(b1-3)GlcNAc
# In short: as §1
# [2] = target: GalNAc(a1-3)GalNAc(b1-3)Gal(a1-4)Gal(b1-4)Glc
# In short: as §1
# GalNAc(b1-4)Gal(b1-4)Glc = target: GalNAc(b1-4)Gal(b1-4)Glc
# In short: as §1
# [3] = target: GlcNAc(a1-4)Gal(b1-3)GlcNAc
# In short: as §1
# [4] = target: GlcNAc(b1-2)[GlcNAc(b1-4)]Man(a1-3)[GlcNAc(b1-2)Man(a1-6)]Man(b1-4)GlcNAc(b1-4)GlcNAc
# In short: as §1
# [5] = target: GlcNAc(b1-2)[GlcNAc(b1-6)]Man(a1-6)[GlcNAc(b1-2)Man(a1-3)]Man(b1-4)GlcNAc(b1-4)GlcNAc
# In short: as §1
# [6] = target: GlcNAc(b1-3)Gal(b1-4)GlcNAc(b1-3)Gal(b1-4)GlcNAc(b1-3)Gal(b1-4)GlcNAc(b1-2)[GlcNAc(b1-3)Gal(b1-4)GlcNAc(b1-3)Gal(b1-4)GlcNAc(b1-3)Gal(b1-4)GlcNAc(b1-6)]Man(a1-6)[GlcNAc(b1-3)Gal(b1-4)GlcNAc(b1-3)Gal(b1-4)GlcNAc(b1-3)Gal(b1-4)GlcNAc(b1-2)Man(a1-3)]Man(b1-4)GlcNAc(b1-4)[Fuc(a1-6)]GlcNAc
# In short: as §1
# [7] = target: GlcNAc(b1-3)[GlcNAc(b1-6)]Gal(b1-4)GlcNAc
# In short: as §1
# [8] = target: Man(a1-2)Man(a1-3)[Man(a1-2)Man(a1-6)]Man(a1-6)[Man(a1-2)Man(a1-2)Man(a1-3)]Man(b1-4)GlcNAc(b1-4)GlcNAc
# In short: as §1
# [9] = target: Man(a1-3)[Man(a1-6)]Man(a1-6)[Man(a1-3)]Man
# In short: as §1
# Man(b1-4)GlcNAc = target: Man(b1-4)GlcNAc
# In short: as §1
# [10] = target: Neu5Ac(a2-3)Gal(b1-3)GalNAc6S
# In short: as §1
# [11] = target: Neu5Ac(a2-3)Gal(b1-3)GlcNAc
# In short: as §1
# [12] = target: Neu5Ac(a2-3)Gal(b1-3)GlcNAc(b1-3)GalNAc
# In short: as §1
# [13] = target: Neu5Ac(a2-3)Gal(b1-3)[GlcNAc(b1-6)]GalNAc
# In short: as §1
# [14] = target: Neu5Ac(a2-3)Gal(b1-4)GlcNAc(b1-2)[Neu5Ac(a2-3)Gal(b1-4)GlcNAc(b1-6)]Man(a1-6)[Neu5Ac(a2-3)Gal(b1-4)GlcNAc(b1-2)Man(a1-3)][GlcNAc(b1-4)]Man(b1-4)GlcNAc(b1-4)GlcNAc
# In short: as §1
# [15] = target: Neu5Ac(a2-3)Gal(b1-4)GlcNAc(b1-3)Gal(b1-4)GlcNAc(b1-2)Man(a1-3)[Neu5Ac(a2-3)Gal(b1-4)GlcNAc(b1-3)Gal(b1-4)GlcNAc(b1-2)Man(a1-6)]Man(b1-4)GlcNAc(b1-4)GlcNAc
# In short: as §1
# [16] = target: Neu5Ac(a2-3)Gal(b1-4)GlcNAc(b1-3)Gal(b1-4)GlcNAc(b1-3)[Neu5Ac(a2-3)Gal(b1-4)GlcNAc(b1-3)Gal(b1-4)GlcNAc(b1-6)]GalNAc
# In short: as §1
# [17] = target: Neu5Ac(a2-3)Gal(b1-4)[Fuc(a1-3)]GlcNAc
# In short: as §1
# [18] = target: Neu5Ac(a2-3)Gal(b1-4)[Fuc(a1-3)]GlcNAc(b1-3)GalNAc
# In short: as §1
# [19] = target: Neu5Ac(a2-3)Gal(b1-4)[Fuc(a1-3)]GlcNAc6S
# In short: as §1
# [20] = target: Neu5Ac(a2-6)Gal(b1-4)GlcNAc(b1-2)[Neu5Ac(a2-6)Gal(b1-4)GlcNAc(b1-4)]Man(a1-3)[GlcNAc(b1-4)][Neu5Ac(a2-6)Gal(b1-4)GlcNAc(b1-4)Man(a1-6)]Man(b1-4)GlcNAc(b1-4)GlcNAc
# In short: as §1
# [21] = target: Neu5Ac(a2-6)Gal(b1-4)GlcNAc(b1-3)Gal(b1-4)GlcNAc(b1-3)Gal(b1-4)GlcNAc(b1-2)Man(a1-3)[Neu5Ac(a2-6)Gal(b1-4)GlcNAc(b1-3)Gal(b1-4)GlcNAc(b1-3)Gal(b1-4)GlcNAc(b1-2)Man(a1-6)]GalNAc
# In short: as §1
# [22] = target: Neu5Ac(a2-6)Gal(b1-4)GlcNAc(b1-6)GalNAc
# In short: as §1
# Neu5Ac(a2-8)Neu5Ac = target: Neu5Ac(a2-8)Neu5Ac
# In short: as §1
# [23] = target: Neu5Ac(a2-8)Neu5Ac(a2-3)[GalNAc(b1-4)]Gal(b1-4)Glc
# In short: as §1
binder,measurement,setting,value
Pwp5 ND (Candida glabrata) (protein) MGSSHHHHHHSSGLVPRGSHMASANPVPLTNVCYFPEEYPRQAGFRAITAGLASTILQGSVDELLNYSGLSSLTTQQTTTTTPNFQLPTLPLPTNVYGLTVVPLYLLVQLQGYFVPPVSGQYTFSLENTNDAAIIFFGNPSAFPCGDLSAWPQASADDITVTDGTFPSRTLFLKAGVAYPMRISYYNSLGSGNLAVSFTDPGGTKRTNWNGYIWRYNSCSTCTYT,glycan array binding signal (z-score),[1],3.19
same,glycan array binding signal (z-score),Gal3S(b1-4)Glc,-0.405
same,glycan array binding signal (z-score),Gal6S(b1-3)GlcNAc,-0.366
same,glycan array binding signal (z-score),[2],-0.548
same,glycan array binding signal (z-score),GalNAc(b1-4)Gal(b1-4)Glc,0.779
same,glycan array binding signal (z-score),[3],-0.557
same,glycan array binding signal (z-score),[4],-0.667
same,glycan array binding signal (z-score),[5],3.15
same,glycan array binding signal (z-score),[6],1.57
same,glycan array binding signal (z-score),[7],-0.152
same,glycan array binding signal (z-score),[8],-0.293
same,glycan array binding signal (z-score),[9],5.77
same,glycan array binding signal (z-score),Man(b1-4)GlcNAc,-0.41
same,glycan array binding signal (z-score),[10],-0.411
same,glycan array binding signal (z-score),[11],0.287
same,glycan array binding signal (z-score),[12],0.055
same,glycan array binding signal (z-score),[13],-0.173
same,glycan array binding signal (z-score),[14],13
same,glycan array binding signal (z-score),[15],-0.247
same,glycan array binding signal (z-score),[16],4.41
same,glycan array binding signal (z-score),[17],-0.271
same,glycan array binding signal (z-score),[18],-0.138
same,glycan array binding signal (z-score),[19],0.989
same,glycan array binding signal (z-score),[20],-0.613
same,glycan array binding signal (z-score),[21],3.34
same,glycan array binding signal (z-score),[22],3.96
same,glycan array binding signal (z-score),Neu5Ac(a2-8)Neu5Ac,0.246
same,glycan array binding signal (z-score),[23],0.315
